High-throughput results from PubChem BioAssay.
The list is not random: actives were taken first. Their share in the collection is about 6.6%.
TSG101-PTAP inh: blocks PTAP/TSG101 interaction to inhibit HIV-1 budding | Potency, µM (top dose mostly 115 µM), for the others: at the highest dose activity change, negative = inhibition, actives largely listed as inhibitors | Fluorescence polarization, FITC-PTAP peptide / Tsg101 binding | Q99816 | 340,000 tested, under 10 active | AID 493005; active means well fitted inhibition curve with a large enough effect in the main read-out, with a control signal flat, not every such curve was filed as active; inconclusive means small, poorly fitted or top-dose-only effect, or effect the other way, or a change in a side signal; inactive means no such curve, though single readings can be large or run the other way; further: % of control where 0% means no effect
Target sequence (Q99816 whole entry, looked up): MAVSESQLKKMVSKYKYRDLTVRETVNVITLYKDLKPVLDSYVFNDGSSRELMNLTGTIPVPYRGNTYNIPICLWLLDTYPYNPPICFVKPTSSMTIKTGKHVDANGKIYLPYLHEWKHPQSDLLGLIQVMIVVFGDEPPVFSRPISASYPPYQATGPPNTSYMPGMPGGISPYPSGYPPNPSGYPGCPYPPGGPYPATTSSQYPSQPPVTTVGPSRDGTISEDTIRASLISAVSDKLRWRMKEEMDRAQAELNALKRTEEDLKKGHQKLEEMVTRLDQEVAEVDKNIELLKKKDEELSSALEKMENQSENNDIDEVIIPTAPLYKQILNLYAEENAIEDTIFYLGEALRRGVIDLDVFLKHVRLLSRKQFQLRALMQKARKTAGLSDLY
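Steps: Tsg101 binding domain dispensed (10 uM final), compounds pinned in DMSO, FITC-labeled PTAP-motif peptide added (50 nM final); after 20 min binding at room temperature, polarization measured.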
MCF10A rereplic: DNA re-replication induction in MCF 10a cells; MCF 10A DNA re-replication, Hoechst nuclear intensity, 48 h; Potency, µM (series often up to 46.1 µM), inactives show at the top dose activity, positive = re-replication, hits mostly activators; 350,000 compounds, 2.9% hits; AID 624296; further: % of control where 0% means no effect; nearly all actives have a fitted effect of over 50% in size
KB-3-1 tox: kills parental KB-3-1 adenocarcinoma cells | KB-3-1 viability, CellTiter-Glo ATP luminescence, 72 h | 400,000 compounds, 1.4% hits | AID 1347075 | Potency, µM (top dose mostly 46.1 µM), hits mostly cytotoxic; further: on the % scale 0 is the no-effect control and ±100 the full control effect; nearly all actives have a fitted effect of over 60% in size
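Screening of KB-3-1 cells (DMEM, 10% FBS, phenol-red free) ran from lowest to highest compound concentration; after 72 h at 37 °C viability was read luminescently and curves fitted.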
KB-V1 MDR tox: kills drug-selected multidrug resistant KB-V1 cells. KB-V1 MDR cells viability, CellTiter-Glo, 72 h. Potency, µM (top dose mostly 46.1 µM), hits mostly cytotoxic. 400,000 compounds, 3.4% hits. AID 1347076; further: on the % scale 0 is the no-effect control and ±100 the full control effect; nearly all actives have a fitted effect of over 60% in size
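Cytotoxicity toward P-gp-expressing KB-V1 cells was determined as loss of CellTiter-Glo luminescence after 72 h at 37 degrees C. Compounds were tested in quantitative HTS format across a concentration range, with curves fitted to normalized data.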
RGS4 inhibitor: human RGS4 inhibition; Transcreener GDP fluorescence polarization, RGS4-accelerated GTP hydrolysis; Potency, µM (series often up to 114 µM), for the others: at the top dose activity change, negative = inhibition, usual class: inhibitors; 390,000 compounds, 0.039% hits; P49798; further: on the % scale 0 is the no-effect control and ±100 the full control effect; nearly all actives have a fitted effect of over 75% in size
Target sequence (P49798 whole entry, looked up): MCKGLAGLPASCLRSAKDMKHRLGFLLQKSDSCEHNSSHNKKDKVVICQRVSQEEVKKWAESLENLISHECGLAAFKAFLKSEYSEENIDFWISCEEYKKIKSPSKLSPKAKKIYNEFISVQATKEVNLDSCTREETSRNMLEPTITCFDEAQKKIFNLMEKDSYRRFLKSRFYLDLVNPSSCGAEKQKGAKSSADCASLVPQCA
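MLSMR compounds (23 nl, pin-transferred) preincubated 10 min at room temperature with a 500nM (2x) first reagent, then RGS4 at 900nM (2x) plus Transcreener GDP mix added; fluorescence polarization (620/688 nm) read before and after 90 min at 30 °C.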
SW480 rereplic: inducers of DNA re-replication in SW480 colon cancer cells; SW480 DNA re-replication, Hoechst DNA content imaging, 48 h; Potency, µM (top dose mostly 46.1 µM), for inactives: at the top dose re-replication activation, actives largely listed as activators; 340,000 compounds, 1.8% hits; further: % of control where 0% means no effect; nearly all actives have a fitted effect of over 55% in size
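Compounds, transferred as 23 nL by pin tool, were incubated with cells for 48 hr; DNA content per nucleus was then quantified by Hoechst staining and fluorescence plate imaging.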
The depositor's hits bear a star; i = inactive; ? = inconclusive; . = no result shown; [ ] = remark or other dose. Unless noted, the call rests on the fitted dose curve; in most records, active means well fitted curve in the direction sought with a large enough effect; inconclusive means small, poorly fitted or top-dose-only effect, or another doubt; inactive means no such curve, though single readings can be large; an effect the other way counts as inactive or inconclusive. Potency means the concentration at half of the fitted maximal effect.

SMILES	TSG101-PTAP inh	MCF10A rereplic	KB-3-1 tox	KB-V1 MDR tox	RGS4 inhibitor	SW480 rereplic
N#C/C(=C/c1ccco1)C(N)=S	-4.6%	0.0%	i	i	-37.9%	5.6%
CCCN1C(=O)C(O)(C2CC(=O)CC(C)(C)O2)c2ccccc21 (configuration not stated)	-0.7%	?	?	?	17.7%	16.4µM*
Cc1cccn2c(=O)c3cc(C#N)c(=NC(=O)c4ccco4)n(Cc4ccco4)c3nc12	-5.9%	9.0%	?	i	-9.0%	7.7%
COC(=O)c1cccc(NC(=O)NC(=O)c2ccc(Cl)cc2)c1	-0.5%	6.2%	i	i	-30.2%	18.4µM*
CC(=O)Nc1cc([N+](=O)[O-])ccc1OCc1ccccc1	-1.9%	-0.9%	i	18.4µM*	-3.4%	-0.8%
Cn1c(=O)[nH]c2cc(-c3noc(-c4ccc(F)cc4)n3)ccc21	.	.	i	i	-3.2%	.
Cc1cc(Nc2cccc([N+](=O)[O-])c2)c2ccccc2n1	-5.2%	?	i	?	2.6%	-27.2%
Cc1ccc(S(=O)(=O)Nc2ccc(O)c3ccccc23)c(C)c1	2.6%	20.6µM*	i	i	-12.2%	1.3%
CCOCCc1nn2c(=O)cc(COC(=O)c3ccc4c(c3)OCO4)nc2s1	.	.	i	i	-30.9%	.
CC1(C)Cc2ccccc2C(/C(=N\Nc2cccc(Cl)c2)C(N)=O)=N1	-3.7%	?	?	i	-22.2%	-4.6%
COc1ccc2nc(C)cc(NCc3cccc(C(F)(F)F)c3)c2c1	-2.3%	20.6µM*	i	?	6.6%	23.1µM*
Cc1nc2c(-c3ccc(Cl)cc3)cnn2c(N)c1-c1ccc(F)cc1	-1.0%	-1.1%	i	i	-13.1%	16.9%
COc1cccc(NC(=O)CCc2nnc3n(CC(C)C)c(=O)c4ccccc4n23)c1	.	.	.	.	12.4%	.
CCc1ccc(/C(C)=N\Nc2ccc([N+](=O)[O-])cc2)cc1	1.2%	9.2µM*	i	i	5.0%	14.6µM*
Cc1ccc2ncc(C(=O)c3ccc(C)c(C)c3)c(S(=O)(=O)c3ccccc3)c2c1	.	.	?	i	-17.9%	.
O=[N+]([O-])c1ccc(N/N=C/c2sc(N3CCOCC3)nc2-c2ccccc2)c(S(=O)(=O)Nc2ccc(Cl)cc2)c1	16.9%	?	2.31µM*	i	-12.0%	10.3µM*
O=[N+]([O-])c1ccc(Sc2ncccn2)c([N+](=O)[O-])c1	-2.4%	18.4µM*	i	i	-15.2%	?
O=C(Cn1nc(C(F)(F)F)c2c1CCC2)N1CCN(c2ccccc2)CC1	-13.4%	?	i	16.4µM*	-2.6%	-4.7%
CCCCCCc1cc2cc(C(=O)NCc3ccccc3)c(=N)oc2cc1O	-0.9%	7.31µM*	i	i	4.6%	?
CCN(CC)S(=O)(=O)c1cccc(NC(=O)c2ccc(-n3nc(C)cc3C)cc2)c1	-0.2%	4.6%	?	2.91µM*	-10.8%	-25.5%
COc1cc(C2c3cc4c(cc3OC(N3CCCC3)C2C)OCO4)cc(OC)c1O (configuration not stated)	0.9%	?	?	?	12.9%	?
Oc1c(CN2CCCCC2)ccc2cccnc12	-7.5%	112.0%	?	?	-13.2%	5.17µM*
CCCCCc1c(O)c2ccccc2[nH]c1=O	-4.1%	-3.8%	i	16.4µM*	2.1%	-10.4%
Cc1nc2ccccc2n1CCc1nc2c3ccccc3nc(SCc3ccc(C#N)cc3)n2n1	.	.	i	i	-1.4%	.
COc1ccc(-c2cc(=O)n(-c3nc4ccccc4[nH]3)[nH]2)cc1	-4.3%	18.4µM*	20.6µM*	i	1.0%	?
SMILES	TSG101-PTAP inh	MCF10A rereplic	KB-3-1 tox	KB-V1 MDR tox	RGS4 inhibitor	SW480 rereplic
CC1=CSC2=NC(=O)/C(=C\c3cccn3-c3ccccc3)C(=N)N12	-0.2%	2.3%	i	?	-17.2%	21.7%
Cc1ccc(-n2ncc3c(N4CCC(C)CC4)ncnc32)cc1C	.	.	i	i	0.7%	.
Nc1ccc(-c2nc(-c3ccccc3)nc3ccccc23)cc1	0.0%	16.4µM*	i	i	-7.7%	23.1µM*
Cn1c(=O)c2c(nc(NCc3ccccc3)n2Cc2ccc(Cl)c(Cl)c2)n(C)c1=O	.	.	?	18.4µM*	-10.7%	.
Cc1cccc(NC(=O)/C(C#N)=C/c2ccc(Sc3ccccc3)o2)c1C	0.0%	18.4µM*	i	i	34.4%	?
CCOc1ccc(/C=C/c2nc(C#N)c(N3CCC(C)CC3)o2)cc1	.	.	.	.	-11.1%	.
Clc1ccc2nccnc2c1	.	.	?	i	.	.
CSc1ccccc1NC(=O)CN(C)C(=O)Cc1c[nH]c2ccccc12	-2.6%	2.1%	i	i	3.5%	0.6%
COc1ccc(-n2nc(C(=O)O)nc2-c2ccccc2)cc1	-3.1%	-0.6%	i	i	-21.1%	-0.1%
CC(C)N1CCN(S(=O)(=O)c2ccc3ccccc3c2)CC1	-2.7%	-0.8%	i	i	-11.9%	4.2%
CCOc1ccc(Br)cc1C(=O)N/N=C/c1cccc(C)n1	-3.7%	18.4µM*	i	i	15.9%	-0.8%
Cc1nc2c(-c3ccc(F)cc3)c(C)[nH]n2c(=O)c1Cl	-10.7%	12.5%	10.3µM*	i	-3.3%	7.31µM*
O=C(C1CCCN(c2ncnc3c2nc2n3CCCCC2)C1)N1CCN(c2ccccc2)CC1 (configuration not stated)	-3.4%	-9.6%	i	?	8.9%	1.7%
CCn1cc2nc(SCc3ccccc3Cl)n(Cc3ccc(OC)cc3)c(=O)c2n1	.	.	i	i	-21.0%	.
COc1ccc2c(Sc3ccccc3)c(C(=O)NCCc3ccc(Cl)cc3)[nH]c2c1	.	.	i	i	-13.3%	.
COC(=O)c1[nH]c2c(c1C)C(=O)CC(c1ccccc1)C2 (configuration not stated)	-3.5%	12.6%	1.3µM*	0.581µM*	4.2%	16.6%
CCc1ccc(OC(C)C(=O)N2CCC(c3nc4ccccc4s3)CC2)cc1 (configuration not stated)	.	.	?	14.6µM*	40.0%	.
Cc1ccsc1CCN1C(=O)N(c2ccccc2)C(=O)C1CC(=O)Nc1ccc(F)cc1 (configuration not stated)	.	.	23.1µM*	?	-9.7%	.
